Screening results from PubChem BioAssay.
p53 reactivation – mutant p53 re-activation in reporter cells | H1299 p53-A138V BP100-luciferase reporter, luminescence, 24 h | Potency, µM (series often up to 92.2 µM), without a hit: top-dose activity change, positive = activation, actives largely listed as activators | 0.063% of 320,000 active | AID 504706; also: potency is read from the fitted curve at half-maximal effect; % of control where 0% means no effect; nearly all actives have a fitted effect of over 45% in size
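H1299 (p53-null), stable ts p53-A138V + BP100-Luc; 1000 cells/well, Opti-MEM/10% FBS; cpd 4 pt, 1:5; 24 h, 37 deg C, 5% CO2; detection reagent 10 min RT; luminescence.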
Gal4-VP16 FLuc – counter-screen for ROR gamma inhibitors: Gal4-VP16 reporter; Drosophila S2 Gal4-VP16 UAS-luciferase, luminescence, 20 h; Potency, µM (doses to about 53.6 µM), for inactives: at the top dose activity, negative = inhibition, most hits filed as inhibitors; 3.5% of 310,000 active; AID 2546;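 also: Gal4-VP16 expression switched on by copper sulfate through the metallothionein promoter; potency is read from the fitted curve at half-maximal effect; % is scaled to controls: 0 for no effect and ±100 for the full control effect; nearly all actives have a fitted effect of over 50% in size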
BRCA1 expr up – activators of BRCA1 expression | Potency, µM (highest dose often 46.1 µM), without a hit: at the top dose activation, usual class: activators | MCF7-BRCA1-FFLuc reporter, luminescence, 48 h; response scale: scaled: vehicle 0%, 10 µM genistein 100% | AID 624202 | 1.1% of 380,000 active; also: potency is read from the fitted curve at half-maximal effect; nearly all actives have a fitted effect of over 80% in size
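48 h compound treatment of MCF7-BRCA1-FFLuc cells (phenol-red free MEM, 37 °C), then 15 min with luciferase substrate and luminescence imaging.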
ELG1 repair inh – inhibitors of ELG1-dependent DNA repair in HEK293T cells | 2.3% of 330,000 active | HEK293T ELG1-luciferase reporter, luminescence, 16 h; DNA damage induced by 5-fluorouridine | Potency, µM (series often up to 46.1 µM), for inactives: top-dose activity change, negative = inhibition, usual class: inhibitors; also: potency is read from the fitted curve at half-maximal effect; % is scaled to controls: 0 for no effect and ±100 for the full control effect; nearly all actives have a fitted effect of over 55% in size
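Reporter activity after DNA damage by 5-fluorouridine is monitored. Compound-treated cells incubate 16 hr at 37 °C, then ONE-Glo is added for 30 min before luminescence reading.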
Giardia kill – Giardia lamblia killing. Giardia lamblia trophozoite viability. activity change, % at 7.66 µM, hits read low. 0.15% of 340,000 active; in the data active = activity change below about -80%; inconclusive = between about -30% and that limit;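 also: parasites exposed to compound for two days anaerobically before the ATP read; % is scaled to controls: 0 for no effect and ±100 for the full control effect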
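Compounds were tested on trophozoites seeded at 100 cells/well and held 48 hrs at 37 deg C anaerobically. An ATP-based luminescent kit measured the remaining live cells.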
RORg inh – ROR gamma (mouse) transcription inhibition; Drosophila S2 Gal4-RORgamma UAS-luciferase reporter, 20 h; Potency, µM (titrated, usually from 53.6 µM), for the others: top-dose activity change, negative = inhibition, most hits filed as inhibitors; 5.4% of 310,000 active; also: potency is read from the fitted curve at half-maximal effect; % is scaled to controls: 0 for no effect and ±100 for the full control effect; nearly all actives have a fitted effect of over 60% in size
Target sequence (P51450 whole entry, looked up, the tested form may be a part): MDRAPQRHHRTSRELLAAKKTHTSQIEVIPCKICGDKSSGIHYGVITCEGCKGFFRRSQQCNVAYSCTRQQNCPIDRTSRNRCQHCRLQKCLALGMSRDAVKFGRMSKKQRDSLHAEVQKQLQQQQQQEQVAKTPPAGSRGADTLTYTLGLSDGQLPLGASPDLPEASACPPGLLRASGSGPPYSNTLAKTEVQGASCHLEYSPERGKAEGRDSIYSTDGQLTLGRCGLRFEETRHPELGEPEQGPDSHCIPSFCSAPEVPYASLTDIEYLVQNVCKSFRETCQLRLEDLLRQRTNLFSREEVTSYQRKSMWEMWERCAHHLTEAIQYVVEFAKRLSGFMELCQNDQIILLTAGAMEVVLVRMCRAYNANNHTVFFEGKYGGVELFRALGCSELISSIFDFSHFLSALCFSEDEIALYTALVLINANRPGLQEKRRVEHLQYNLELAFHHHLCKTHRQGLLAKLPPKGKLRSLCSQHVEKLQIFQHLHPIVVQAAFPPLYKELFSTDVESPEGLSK
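Compounds are pin-transferred onto Drosophila Schneider cells expressing a copper-inducible Gal4–ROR gamma transactivation domain fusion. After 1 hr, copper sulfate is added to 700 uM final; luciferase is read 20 hr later.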
Numbers without * were called inactive; [ ] = dose if it differs, or a comment. Compounds with a hit are over-represented: about 7.6% of the library has one in this group of screens. Unless noted, calls follow the shape of the dose curve; as a rule, active = well fitted curve in the direction sought with a large enough effect; inconclusive = small, poorly fitted or top-dose-only effect, or another doubt; inactive = no such curve, though single readings can be large; an effect the other way counts as inactive or inconclusive.

For CCOC(=O)c1c(C)oc2c1c1c(c3ccccc32)OCN(Cc2ccccn2)C1 the results were p53 reactivation 15%, Gal4-VP16 FLuc 11µM*, BRCA1 expr up inconclusive, ELG1 repair inh inconclusive, Giardia kill 2 and RORg inh 7.1µM*.
Screening O=C(O)CCC(=O)NNC(=O)c1cccc(Br)c1 returned p53 reactivation 6%, Gal4-VP16 FLuc 4%, BRCA1 expr up -14%, ELG1 repair inh 14%, Giardia kill 1 and RORg inh -1%.
Screening Cc1ccc(-c2cn(-c3ccccc3)c(=S)[nH]2)cc1C returned p53 reactivation inconclusive, Gal4-VP16 FLuc inconclusive, BRCA1 expr up inconclusive, ELG1 repair inh inconclusive, Giardia kill 12 and RORg inh inconclusive.
Cn1c2ccccc2c2cc(C(=O)NNC(=O)CCl)sc21 was read as p53 reactivation -15%, Gal4-VP16 FLuc -28%, BRCA1 expr up -80%, ELG1 repair inh inconclusive, Giardia kill 3 and RORg inh 14µM*.
CCOc1ccc(/C=C/C(=O)N(CC)CC(=O)Nc2ccc3c(c2)OCCO3)cc1OC was read as p53 reactivation -10%, BRCA1 expr up 3%, ELG1 repair inh -30% and Giardia kill 31.
Screening O=C(Nc1ccccc1)O/N=C(\c1ccccc1)c1ccccn1 returned p53 reactivation 21%, Gal4-VP16 FLuc -7%, BRCA1 expr up 14%, ELG1 repair inh inconclusive, Giardia kill 7 and RORg inh 11µM*.
`COC(=O)c1cn(CCOc2ccccc2OC)c2ccccc12` gave p53 reactivation -10%, Gal4-VP16 FLuc inconclusive, BRCA1 expr up -42%, ELG1 repair inh inconclusive, Giardia kill -4 and RORg inh inconclusive.
O=C(Nc1ncc([N+](=O)[O-])s1)c1ccccc1Br was read as p53 reactivation -5%, Gal4-VP16 FLuc inconclusive, BRCA1 expr up 47%, ELG1 repair inh -1%, Giardia kill -93* and RORg inh inconclusive.
Screening C=CCN1CCN(C(=O)c2ccc(-c3ccccc3)cc2)CC1 returned BRCA1 expr up 0%, ELG1 repair inh -2% and Giardia kill inconclusive.
For O=C1CSC(c2cn(-c3ccccc3)nc2-c2ccccc2)N1Cc1ccco1 (stereo not given) the results were p53 reactivation -5%, Gal4-VP16 FLuc inconclusive, BRCA1 expr up -52%, ELG1 repair inh 18µM*, Giardia kill -24 and RORg inh -67%.
Screening CCCCN(CCCC)C(=O)c1cc2ccccc2c(=O)o1 returned p53 reactivation 7%, Gal4-VP16 FLuc -11%, BRCA1 expr up -4%, ELG1 repair inh -16%, Giardia kill 0 and RORg inh 40%.
Screening COc1cc(/C=C/C(=O)OCC(=O)NCc2ccco2)ccc1OC(F)F returned p53 reactivation 13%, Gal4-VP16 FLuc 4µM*, BRCA1 expr up -15%, ELG1 repair inh 14%, Giardia kill 13 and RORg inh 2.5µM*.
Screening Cc1ccc(SCCNC(=S)Nc2ccc(C)cc2C)cc1 returned p53 reactivation 9%, Gal4-VP16 FLuc 7.9µM*, BRCA1 expr up 10%, ELG1 repair inh -3%, Giardia kill 15 and RORg inh 3.5µM*.
COc1ccc(C(=O)/C(C#N)=N/Nc2ccc([N+](=O)[O-])cc2)cc1 was read as p53 reactivation 11%, Gal4-VP16 FLuc 3.5µM*, BRCA1 expr up -68%, ELG1 repair inh 1.3µM*, Giardia kill inconclusive and RORg inh 5.6µM*.
Screening CC(C)/C=N\NC(=O)CCCCC(=O)N/N=C/C(C)C returned p53 reactivation 6%, Gal4-VP16 FLuc -12%, BRCA1 expr up -10%, ELG1 repair inh 9%, Giardia kill -4 and RORg inh -6%.
Clc1ccc(-c2cnc3n2CCCCC3)cc1 was read as p53 reactivation 3%, Gal4-VP16 FLuc inconclusive, BRCA1 expr up -6%, ELG1 repair inh inconclusive, Giardia kill inconclusive and RORg inh 5.6µM*.
For CCOC(=O)c1nc(C)sc1-c1ccnn1S(=O)(=O)c1ccccc1C(F)(F)F the results were p53 reactivation -2%, Gal4-VP16 FLuc 0%, BRCA1 expr up 0%, ELG1 repair inh -10%, Giardia kill -14 and RORg inh 25%.
`COc1ccc(-c2cn(-c3ccc(C)cc3C)c(=S)[nH]2)cc1OC` gave p53 reactivation -8%, Gal4-VP16 FLuc inconclusive, BRCA1 expr up -25%, ELG1 repair inh inconclusive, Giardia kill -7 and RORg inh inconclusive.
For Cc1ccc(C(=O)CCC(=O)NC2=NCCS2)cc1 the results were p53 reactivation 9%, BRCA1 expr up 21%, ELG1 repair inh 20% and Giardia kill 0.
CN(C)C=NC(=O)c1[nH]c2ccc(Cl)cc2c1-c1ccccc1 was read as p53 reactivation -2%, Gal4-VP16 FLuc 1%, BRCA1 expr up -24%, ELG1 repair inh -17%, Giardia kill -26 and RORg inh 6%.
CCN(CC(O)CON=C1c2ccccc2-c2ccccc21)S(=O)(=O)c1ccc(C)cc1 (stereo not given) was read as p53 reactivation 6%, Gal4-VP16 FLuc inconclusive, BRCA1 expr up -80%, ELG1 repair inh -29%, Giardia kill 7 and RORg inh 41%.
COC(=O)Cc1ccc(NC(=S)N2CCC(Cc3ccccc3)CC2)cc1 was read as Gal4-VP16 FLuc inconclusive, BRCA1 expr up 15%, ELG1 repair inh 1%, Giardia kill 8 and RORg inh 14µM*.
Screening CCCOc1ccc(Cc2c(Cl)nc(SC)nc2N(C)C)cc1 returned p53 reactivation -1%, Gal4-VP16 FLuc 5µM*, BRCA1 expr up -18%, ELG1 repair inh -22%, Giardia kill 9 and RORg inh inconclusive.
`O=C(Nc1ccc(Cc2ccncc2)cc1)c1ccc(S(=O)(=O)N2CCCC2)cc1` gave p53 reactivation -2%, Gal4-VP16 FLuc 11µM*, BRCA1 expr up -51%, ELG1 repair inh 2.9µM*, Giardia kill 6 and RORg inh inconclusive.
Oc1[nH]c2ccccc2c1N=Nc1nc(Nc2ccccc2)nc(N2CCOCC2)n1 was read as p53 reactivation -1%, Gal4-VP16 FLuc -2%, BRCA1 expr up -88%, ELG1 repair inh 3.7µM*, Giardia kill -15 and RORg inh -8%.
Screening Cc1sc2nc(C(C)C)nc(SCC(=O)N3c4ccccc4CC3C)c2c1C (stereo not given) returned p53 reactivation -8%, Gal4-VP16 FLuc 18µM*, BRCA1 expr up -17%, ELG1 repair inh -20%, Giardia kill 30 and RORg inh 8.9µM*.
